40 compounds from PubChem BioAssay (NCI) can be followed below.

Compounds without any hit were thinned out: in the full panel of roughly 79,000, 15% have a hit. Unmarked numbers belong to inactive results. Activity calls are given as the source filed them. Cut-off read from the data, not from the text of the source: active = growth inhibition above about 70%; inactive = the rest.

The first experiment can be described thus: NCI Yeast Anticancer Drug Screen. Data for the mec2-1 strain (AID 157). The following applies: S. cerevisiae mec2-1 strain, at 50.0 µM, hits give high values. In outline: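 Readout is yeast growth inhibition, normalised to vehicle-treated controls, in the mec2-1 strain exposed to compound.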
For the compound `CCCNC=O`, the growth inhibition is -7.85%.

As to `CN(C)c1ccc(/C=C(\C#N)c2ccccc2Br)cc1`, the growth inhibition is -10.5%.

Take `CN(C)CCNc1ncnc2nc(-c3ccc4ccccc4c3)[nH]c12`: the growth inhibition was -20.9%.

`CCCCCCC(=O)CC(SCCS)c1ccc(Cl)c(Cl)c1` (stereo not given): the growth inhibition is 16.2%.

Take `COC1=C(c2ccccc2)P(=O)(Cc2ccccc2)C2CCCC12` (stereo not given): the growth inhibition is 21.4%.

As for `CNCC1OC(OC)C2OC(C)(C)OC12` (stereo not given), the growth inhibition was 5.1%.

For the compound `CCCCCCCC/C=C/CCCCCCCC(=O)NN(C)C`, the growth inhibition is -7.6%.

With `COCC1OC(n2cc(C)c(=O)n(C)c2=O)CC1OC` (stereo not given), the growth inhibition was 7.2%.

In the case of `CCCCCCCCCCCCCCCCCC1=NCC(C)O1` (stereo not given), the growth inhibition was -14%.

Turning to `CC(=O)c1cccc(NC(=O)Oc2ccc(C(=O)OCc3ccccc3)cc2)c1`, the growth inhibition is 88.9% (active).

In the case of `CCOCCOC(=O)CCCCCCCCC(=O)OCCOCC`, the growth inhibition is 11.9%.

For `Cc1ccccc1NC(=O)CC(=O)N1N=C(N(CCC#N)c2ccccc2Cl)CC1c1ccccc1` (stereo not given), the growth inhibition is -10%.

Take `CS/C(=C\c1ccc(C(=O)c2ccc(C)cc2)n1C)S(C)=O` (stereo not given): the growth inhibition was 15.2%.

Consider `COC(=O)c1oc([N+](=O)[O-])c(-c2ccccc2)c1-c1ccccc1`, for which the growth inhibition is 12.5%.

`CCN(CC)c1ccc2c(c1)Cc1ccccc1-2`: the growth inhibition is 1.15%.

For the compound `C=C(C)C(O)C(O)C(=C)C` (stereo not given), the growth inhibition is -17.8%.

Turning to `CNc1ccn(C2OC(CO)C(O)C2O)c(=O)n1` (stereo not given), the growth inhibition was -7.5%.

Regarding `COC(=O)C(/C(=N/N)C(=O)Nc1cc(Cl)ccc1Cl)c1nc2ccc([N+](=O)[O-])cc2[nH]c1=O` (stereo not given), the growth inhibition was -13.3%.

With `Nc1nc(N)nc(COc2ccccc2Cl)n1`, the growth inhibition was 8.5%.

Regarding `Cc1ccc(S(=O)(=O)N2CN3CN(C2)CN(S(=O)(=O)c2ccc(C)cc2)C3)cc1`, the growth inhibition is -26.9%.

For the compound `CC(C)(C)C1CCC(=NO)CC1` (stereo not given), the growth inhibition is 16.1%.

Regarding `COc1cccc(NC(=O)CC(=O)N/N=C/c2ccc(N(CCC#N)CCC#N)c(I)c2)c1`, the growth inhibition was 8.95%.

As to `c1ccc2c(c1)ccc1c3ccccc3ncc21`, the growth inhibition is 27.8%.

In the case of `c1ccc(-c2cc(-c3ccncc3)cc(-c3ccncc3)n2)cc1`, the growth inhibition is -21%.

Consider `O=C1C=CC(=O)N1n1c(-c2ccccc2)n[nH]c1=O`, for which the growth inhibition was -15.6%.

For `O=C1OCC2CC1C(=O)O2` (stereo not given), the growth inhibition is 0.3%.

Regarding `CN1C(=O)C(O)(c2c3c(c(C4(O)C(=O)N(C)c5ccccc54)c4c2OCO4)OCO3)c2ccccc21` (stereo not given), the growth inhibition was -0.6%.

For the compound `CCOC(=O)CC1CC(C)(C(=O)OCC)C(=O)CC1=O` (stereo not given), the growth inhibition was -4.9%.

In the case of `CN(C)CC(CN(C)C)C(=O)O`, the growth inhibition is 2.75%.

As for `COC(=O)[C@]1(C)CCCn2c(=O)n(-c3ccccc3)c(=O)n21`, the growth inhibition is 11.3%.

Take `COc1ccc(-n2[nH]c3c(cnc4ccccc43)c2=O)cc1`: the growth inhibition was -33.9%.

`CN(C)c1cc(N(C)C)c2cc(C#N)ccc2n1`: the growth inhibition was 3.05%.

Consider `N#CC(C#N)c1ccc(C(C#N)C#N)cc1`, for which the growth inhibition was -6.75%.

Turning to `Cc1n[n+](Cc2ccccc2)c2sc(N)nn12`, the growth inhibition is 6.25%.

In the case of `N#CC(c1cccs1)C1CCCCC1` (stereo not given), the growth inhibition is -0.5%.

On to `N=c1nc2n(cc1F)[C@@H]1O[C@H](CO)[C@@H](O)[C@@H]1O2`, for which the growth inhibition was -3.75%.

For the compound `O=C(CCC1CCCCC1)OC1CCCC1`, the growth inhibition is -4.45%.

`Cc1ccc(S(=O)(=O)OCC(C)C(c2ccccc2)c2ccccc2)cc1` (stereo not given): the growth inhibition is 1.9%.

`CC1(C)[C@H]2CC[C@@]1(C)C(=O)[C@H]2[N+](=O)[O-]`: the growth inhibition is -20.2%.

`O=c1onc2c3ccccc3ncn12`: the growth inhibition was 7.6%.

A further experiment in a line: NCI Yeast Anticancer Drug Screen. Data for the sgs1 mgt1 strain (AID 161).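 Note: 0% = growth of cultures given vehicle only.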 The note with it: S. cerevisiae sgs1 mgt1 strain, at 50.0 µM, hits give high values. A digest of the protocol:
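Compounds are added to genetically altered yeast, and growth is compared with cultures given vehicle alone to give percent inhibition.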
For `CCCNC=O`, the growth inhibition is -13.8%.

As for `CN(C)c1ccc(/C=C(\C#N)c2ccccc2Br)cc1`, the growth inhibition was 15.7%.

Turning to `CN(C)CCNc1ncnc2nc(-c3ccc4ccccc4c3)[nH]c12`, the growth inhibition is 7.8%.

On to `CCCCCCC(=O)CC(SCCS)c1ccc(Cl)c(Cl)c1` (stereo not given), for which the growth inhibition is -4.3%.

As to `COC1=C(c2ccccc2)P(=O)(Cc2ccccc2)C2CCCC12` (stereo not given), the growth inhibition was 35.9%.

As for `CNCC1OC(OC)C2OC(C)(C)OC12` (stereo not given), the growth inhibition was 8.15%.

Regarding `CCCCCCCC/C=C/CCCCCCCC(=O)NN(C)C`, the growth inhibition is -0.5%.

In the case of `COCC1OC(n2cc(C)c(=O)n(C)c2=O)CC1OC` (stereo not given), the growth inhibition was 19.9%.

Turning to `CCCCCCCCCCCCCCCCCC1=NCC(C)O1` (stereo not given), the growth inhibition is -0.35%.

Consider `CC(=O)c1cccc(NC(=O)Oc2ccc(C(=O)OCc3ccccc3)cc2)c1`, for which the growth inhibition is 80.7% (active).

Regarding `CCOCCOC(=O)CCCCCCCCC(=O)OCCOCC`, the growth inhibition is 12.6%.

Take `Cc1ccccc1NC(=O)CC(=O)N1N=C(N(CCC#N)c2ccccc2Cl)CC1c1ccccc1` (stereo not given): the growth inhibition was -39.3%.

Turning to `CS/C(=C\c1ccc(C(=O)c2ccc(C)cc2)n1C)S(C)=O` (stereo not given), the growth inhibition is 42.4%.

For the compound `COC(=O)c1oc([N+](=O)[O-])c(-c2ccccc2)c1-c1ccccc1`, the growth inhibition is 29.3%.

For `CCN(CC)c1ccc2c(c1)Cc1ccccc1-2`, the growth inhibition is 9.2%.

As to `C=C(C)C(O)C(O)C(=C)C` (stereo not given), the growth inhibition is -15.6%.

In the case of `CNc1ccn(C2OC(CO)C(O)C2O)c(=O)n1` (stereo not given), the growth inhibition is -2.05%.

Regarding `COC(=O)C(/C(=N/N)C(=O)Nc1cc(Cl)ccc1Cl)c1nc2ccc([N+](=O)[O-])cc2[nH]c1=O` (stereo not given), the growth inhibition was 7.3%.

Take `Nc1nc(N)nc(COc2ccccc2Cl)n1`: the growth inhibition is 8.35%.

Take `Cc1ccc(S(=O)(=O)N2CN3CN(C2)CN(S(=O)(=O)c2ccc(C)cc2)C3)cc1`: the growth inhibition was -9.15%.

On to `CC(C)(C)C1CCC(=NO)CC1` (stereo not given), for which the growth inhibition is 16.5%.

`COc1cccc(NC(=O)CC(=O)N/N=C/c2ccc(N(CCC#N)CCC#N)c(I)c2)c1`: the growth inhibition was 7.7%.

In the case of `c1ccc2c(c1)ccc1c3ccccc3ncc21`, the growth inhibition was 32.6%.

For the compound `c1ccc(-c2cc(-c3ccncc3)cc(-c3ccncc3)n2)cc1`, the growth inhibition is 9.4%.

In the case of `O=C1C=CC(=O)N1n1c(-c2ccccc2)n[nH]c1=O`, the growth inhibition is -16.9%.

Consider `O=C1OCC2CC1C(=O)O2` (stereo not given), for which the growth inhibition is 5.95%.

For the compound `CN1C(=O)C(O)(c2c3c(c(C4(O)C(=O)N(C)c5ccccc54)c4c2OCO4)OCO3)c2ccccc21` (stereo not given), the growth inhibition was -28.2%.

Regarding `CCOC(=O)CC1CC(C)(C(=O)OCC)C(=O)CC1=O` (stereo not given), the growth inhibition was -11%.

`CN(C)CC(CN(C)C)C(=O)O`: the growth inhibition was -13.3%.

Take `COC(=O)[C@]1(C)CCCn2c(=O)n(-c3ccccc3)c(=O)n21`: the growth inhibition is -6.65%.

In the case of `COc1ccc(-n2[nH]c3c(cnc4ccccc43)c2=O)cc1`, the growth inhibition is -33%.

Consider `CN(C)c1cc(N(C)C)c2cc(C#N)ccc2n1`, for which the growth inhibition was 17.2%.

Take `N#CC(C#N)c1ccc(C(C#N)C#N)cc1`: the growth inhibition is 0.25%.

For `Cc1n[n+](Cc2ccccc2)c2sc(N)nn12`, the growth inhibition is -41.6%.

Turning to `N#CC(c1cccs1)C1CCCCC1` (stereo not given), the growth inhibition was 2.05%.

As to `N=c1nc2n(cc1F)[C@@H]1O[C@H](CO)[C@@H](O)[C@@H]1O2`, the growth inhibition is 4.3%.

`O=C(CCC1CCCCC1)OC1CCCC1`: the growth inhibition was -2.7%.

Regarding `Cc1ccc(S(=O)(=O)OCC(C)C(c2ccccc2)c2ccccc2)cc1` (stereo not given), the growth inhibition is -4.55%.

For the compound `CC1(C)[C@H]2CC[C@@]1(C)C(=O)[C@H]2[N+](=O)[O-]`, the growth inhibition was -1.8%.

In the case of `O=c1onc2c3ccccc3ncn12`, the growth inhibition is -21.2%.
